# Source: PubChem (several laboratories)
# Compounds with a hit are over-represented: about 4.6% of the library has one in this group of screens.
# tim10-1 inh – growth inhibitors of tim10-1 mutant yeast, primary screen, luminescence, uHTS | S. cerevisiae tim10-1 ts strain growth, BacTiter-Glo, 24 h | inhibition, % at 20 µM | hit rate 2.2% among 330,000 | AID 463190, 2010;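 active means inhibition of at least 40%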;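 further: mutant grown at 25 °C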
# NLRP3 yeast inh – NALP3 inflammasome inhibitors in reconstituted yeast, primary screen, luminescence, uHTS; Yeast reconstituted NLRP3/ASC/caspase-1, beta-gal luminescence, 24 h; inhibition, % at 10 µM; hit rate 0.39% among 330,000; AID 2825, 2010;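 active means inhibition of 50% or more; inactive means inhibition below 50%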
# PfHsp90 set2 – growth inhibition of PfHsp90-expressing yeast, primary screen, antimalarial PfHsp90 inhibitor project, S. cerevisiae, BacTiter-Glo luminescence, single point, set 2 | hit rate 0.32% among 310,000 | inhibition, % at 9.4 µM | BacTiter-Glo ATP, 48 h; yeast lacking PDR1 and PDR3 efflux regulators;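 active means every replicate shows inhibition above about 80%, whatever the replicate mean, limit read from the data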
# tim23-1 inh – growth inhibitors of tim23-1 mutant yeast, primary screen, luminescence, uHTS. AID 463212, 2010. S. cerevisiae tim23-1 growth, BacTiter-Glo luminescence, 24 h. hit rate 1.3% among 330,000. inhibition, % at 20 µM;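 active means growth inhibition of the mutant yeast at or above 50%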;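 further: temperature-sensitive mutant grown at 25 °C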
# SKKanGAS inh – S. pyogenes SKKanGAS growth inhibitors in kanamycin, primary screen, streptokinase expression inhibitor project, SKKanGAS strain, BacTiter-Glo luminescence. AID 1662, 2009. inhibition, % at 7.5 µM. 6 h. hit rate 1.3% among 300,000;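 active means mean replicate score, as percent of positive control median, at least 50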;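 further: strain carries kanamycin resistance gene driven by streptokinase promoter and grows in 40 µg/ml kanamycin; loss of luminescence reflects streptokinase promoter inhibition or plain growth inhibition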
# TIM10 inh – growth inhibitors of isogenic TIM10 control yeast, primary screen, counter-screen for tim10-1 yeast inhibitor project, luminescence, uHTS. S. cerevisiae TIM10 strain growth, BacTiter-Glo luminescence, 24 h. inhibition, % at 10 µM. hit rate 1.4% among 330,000;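 active means inhibition of 40% or more at the single tested concentration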;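 further: wild-type TIM10 isogenic control strain grown at permissive 25 °C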
# tim10-1 conf – growth inhibitors of tim10-1 mutant yeast, confirmation, single concentration, luminescence, S. cerevisiae | inhibition, % at 20 µM | S. cerevisiae tim10-1 ts strain growth, BacTiter-Glo, 24 h | hit rate 56% among 7,400 | shares compounds with tim10-1 inh | AID 463213, 2010;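 active means inhibition of yeast growth at or above a set limit in either of two repeat tests at 20 µM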;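 further: tim10-1 mutant grown at permissive 25 °C to find synthetic lethal compounds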
# Hits are given with their value; - = inactive; . = not tested or not shown.
SMILES,tim10-1 inh,NLRP3 yeast inh,PfHsp90 set2,tim23-1 inh,SKKanGAS inh,TIM10 inh,tim10-1 conf
Cc1nn(-c2ccc(F)cc2)c(Cl)c1/C=C1\C(=O)Nc2ccccc21,54.1,-,-,-,.,-,40.6
O=[N+]([O-])/C(C(Cl)=C(Cl)Cl)=C(\Sc1ccccc1)N1CCCCC1,43.5,-,-,-,-,-,35.0
Cc1c(OCC(=O)NCCCN2CCOCC2)ccc2c3c(c(=O)oc12)CCC3,48,-,-,-,-,-,-
CC(=O)Oc1ccc2c(=O)oc(-c3ccccc3C)nc2c1,44,-,-,-,-,-,40
CC(NCC(O)COc1ccccc1)C1COc2ccccc2O1 (stereo not drawn),-,-,-,-,-,-,.
COc1cc(/C=N/NC(=O)NC23CC4CC(CC(C4)C2)C3)ccc1O,50.6,-,-,-,-,-,-
Fc1cc(F)cc(Nc2nc(Cl)nc(NC3CCCC3)n2)c1,45,-,-,-,.,-,19
Cc1ccc(S(=O)(=O)CCC(=O)N(CCCN2CCOCC2)c2nc3ccccc3s2)cc1,42,-,-,-,-,-,42
Cc1ccc(N2CSC3=C(C#N)C(c4cccs4)CC(=O)N3C2)cc1 (stereo not drawn),40,-,-,-,-,-,-
Cc1ccc(S(=O)(=O)N2CCN(c3cc4c(cc3[N+](=O)[O-])n(C)c(=O)n4C)CC2)cc1,43,-,-,-,-,-,-
O=C(Nc1cccc(-n2cnnn2)c1)c1ccoc1COc1ccc(Cl)cc1,-,-,-,-,-,-,.
COc1ccccc1C(CCNCc1ccccc1)c1ccc(OC(C)C)cc1 (stereo not drawn),41,-,-,-,-,-,31
CCCCCn1c(SCC(=O)c2ccccc2)nc2cc(C(=O)NCC3CCCO3)ccc2c1=O (stereo not drawn),.,.,-,.,.,.,.
CCN1C(=O)/C(=C/c2cn(-c3ccccc3)nc2-c2cccnc2)SC1=S,.,.,-,.,.,.,.
Cc1ccccc1/C=C/C(=O)c1ccc([N+](=O)[O-])o1,67,-,.,-,62,-,71
Cc1ccc(Sc2nnc(Cc3ccccc3)c3ccccc23)cc1,41,-,.,-,-,-,-
COc1ccc(C(=O)Nc2cc(C(F)(F)F)ccc2-n2cncn2)cc1,-,-,-,-,-,-,.
CN(CC(=O)Nc1cccc(F)c1)C(=O)CCc1nc2ccccc2c(=O)[nH]1,-,-,-,-,-,-,.
CCOC(=O)c1nn(-c2ccccc2C)c(=O)c2c(N)scc12,-,-,-,-,-,-,.
COc1cc2[nH]c(C(=O)N3CCC(Cc4ccccc4)CC3)cc2c(OC)c1OC,44,-,-,-,-,-,-
FC(F)(F)c1ccccc1-c1nc(-c2ccncc2)no1,-,-,-,-,-,-,.
O=S(=O)(c1ccc2c(c1)OCCO2)N1CCC(O)(c2ccc(Cl)cc2)CC1,49,-,-,-,-,-,36
Cc1onc(-c2ccccc2)c1C(=O)Nc1sc2c(c1C(N)=O)CCC2,46.5,-,.,-,-,-,-
O=C(COc1ccc(Cl)cc1Cl)Nc1ccc(S(=O)(=O)NC2=NCCCCC2)cc1,43.8,-,-,-,-,-,39.2
COc1cc(NC(=O)c2cc(-c3ccccc3Cl)on2)cc(OC)c1OC,45,-,-,-,-,-,-
SMILES,tim10-1 inh,NLRP3 yeast inh,PfHsp90 set2,tim23-1 inh,SKKanGAS inh,TIM10 inh,tim10-1 conf
CC(C)(C)OC(=O)N1CCC(c2c(C(=O)NCC3CCN(C4CCCC4)C3)cnn2-c2ccccc2Cl)CC1 (stereo not drawn),-,-,-,-,-,-,.
CC(=O)C[C@H](O)CC(=O)[C@H]1OC(=O)[C@@H](C)CCCCc2ccccc21,-,-,-,-,.,-,.
COc1ccccc1N1C(=O)[C@@H]2C(C(=O)CN3C(=O)c4ccccc4C3=O)=NN[C@@H]2C1=O,-,-,.,-,-,-,.
Cc1cccc2nc(COc3ccc(Cl)c4cccnc34)cn12,40.5,-,-,-,-,-,35.7
O=C(NCc1ccccc1)c1cccnc1Sc1ccccc1,-,-,-,-,-,-,.
O=C(Cn1nc(-c2ccc(Cl)cc2)c2ccccc2c1=O)NN1CCOCC1,-,-,.,-,-,-,.
O=C(/C=C/c1cccc([N+](=O)[O-])c1)NCCSCc1ccccc1Cl,-,-,-,-,-,-,.
CCOC(=O)C1CN(S(=O)(=O)c2cccc(C(F)(F)F)c2)c2cc(CC(=O)OC)ccc2O1 (stereo not drawn),47,-,-,-,-,-,-
COc1ccc(C(=O)NCC2OCCc3ccccc32)c(O)c1 (stereo not drawn),45.1,-,-,-,-,-,-
O=C(c1ccccc1Br)N1CCN(c2ccccc2)CC1,85.5,-,.,-,-,-,-
Cc1cc(C(=O)N2CCCC(C(=O)c3ccc4ccccc4c3)C2)nn1C (stereo not drawn),-,-,-,-,-,-,.
O=C(CNC(=O)c1ccccc1F)OC(C(=O)Nc1cc(C(F)(F)F)ccc1Cl)c1ccccc1 (stereo not drawn),43.5,-,-,-,-,-,-
CC(C)S(=O)(=O)c1csc(C(=O)Nc2ccc(F)cc2)c1N,-,-,-,-,-,-,.
Cc1nonc1C(=O)N/N=C/c1ccc(O)cc1O,45.7,-,-,-,-,-,-
Fc1ccc(CSc2ncnc3c2oc2ccccc23)cc1,.,.,-,.,.,.,.
CCOC(=O)C1=NOC2C3CC(C12)C1C(=O)N(CCc2ccc(OC)c(OC)c2)C(=O)C31 (stereo not drawn),-,-,-,-,-,-,.
Cc1ccc(SCC(=O)Nc2ccc(F)cc2[N+](=O)[O-])cc1C,-,-,-,-,-,-,.
O=C(Nc1ccc(F)cc1)C1COc2ccccc2O1 (stereo not drawn),-,-,-,-,-,-,.
CCSc1ccc2c(c1)N(CCCN1CCN(C)CC1)c1ccccc1S2,42,-,-,-,.,-,31
Cc1cccc(NC(=O)CN(C)C(=O)c2ccc3ccccc3n2)c1C,-,-,.,-,.,-,.
COc1ccc(C=Nc2ccc3[nH]ncc3c2)c(O)c1,-,-,-,-,-,-,.
